Rows were chosen to be rich in hits. Some 1.2% of all compounds tested hit in one or more screens of this group.
Avidin bead fluor: avidin bead compound fluorescence profile | Avidin beads, compound fluorescence 488/530 nm, flow cytometry; hits give high values | fluorescence (KMESF) at 10 µM | 0.38% of 220,000 active | AID 1775; in the data active means fluorescence above about 47
RGS4-Gao reg: modulates binding of RGS4 to human Galphao. 0.33% of 220,000 active. AID 1415. binding response (% of control), % at 10 µM. Multiplexed bead flow cytometry; actives lie on both sides; in the data active means binding response below about 49% or above about 150%; inactive means in between;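 further: fluorescent Galphao activated with aluminum fluoride binding bead-coupled RGS4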
Target sequence (P09471 whole entry, looked up): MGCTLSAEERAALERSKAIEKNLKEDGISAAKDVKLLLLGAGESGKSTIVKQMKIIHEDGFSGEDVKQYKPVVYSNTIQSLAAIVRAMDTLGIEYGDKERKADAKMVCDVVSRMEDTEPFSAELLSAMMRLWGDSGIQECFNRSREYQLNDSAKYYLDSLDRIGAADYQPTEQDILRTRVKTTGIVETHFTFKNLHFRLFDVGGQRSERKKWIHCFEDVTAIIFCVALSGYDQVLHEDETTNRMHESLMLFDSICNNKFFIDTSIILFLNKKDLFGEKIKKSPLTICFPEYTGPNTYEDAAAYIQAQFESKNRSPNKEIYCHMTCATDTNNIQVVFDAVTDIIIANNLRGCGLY
RGS7-Gao reg: human RGS7-Galphao interaction regulation; P09471; Multiplexed bead flow cytometry, RGS7-Galphao binding; actives lie on both sides; binding response (% of control), % at 10 µM; 0.35% of 220,000 active; AID 1439; in the data active means binding response below about 49% or above about 150%; inconclusive means no clear call, values can overlap the other calls; inactive means in between;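 further: fluorescent Galphao held in activated GDP-AlF4 state binding bead-coupled RGS7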
RGS8-Gao reg: regulators of human RGS8-Galphao interaction. multiplexed bead flow cytometry, RGS8-Galphao binding; actives lie on both sides. response (percent of control binding), % at 10 µM. 0.34% of 220,000 active. AID 1423; in the data active means response below about 60% or above about 140%; inactive means in between;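 further: Galphao activated as the GDP aluminium fluoride complex binding bead-coupled RGS8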
RGS16-Gao HTS: regulators of human RGS16-Galphao interaction | 0.38% of 220,000 active | binding response (% of control), % at 10 µM | bead-based flow cytometry RGS16-Galphao binding, fluorescence; actives lie on both sides | O15492+P09471 | AID 1441; call rule not given here;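 further: Galphao activated by GDP with aluminum fluoride before binding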
GSH fluor: GSH bead compound fluorescence profile; GSH beads flow cytometry, compound fluorescence 488/530 nm; hits give high values; fluorescence (KMESF) at 10 µM; 0.25% of 190,000 active; AID 1776; in the data active means fluorescence above about 89;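 further: glutathione beads carrying GST-tagged Bcl family fusion proteins plus one bare bead set; values are compound well signal with DMSO vehicle wells as background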
* hit, by the source's call.

What do the screens show for `O=C(NC1CCCc2ccccc21)c1cccnc1` (configuration not stated)?
Avidin bead fluor: 7; RGS4-Gao reg: 102; RGS7-Gao reg: 103; RGS8-Gao reg: 101; RGS16-Gao HTS: 106; GSH fluor: 256*

Results for COc1cc2[nH]c(=O)n(CCC(=O)NC3CCCC3)c(=O)c2cc1OC ?
Avidin bead fluor: 68*; RGS4-Gao reg: 107; RGS7-Gao reg: 120; RGS8-Gao reg: 103; RGS16-Gao HTS: 103; GSH fluor: 23

Results for O=C(CCC1CCCN(C(=O)CCN2CCCCC2=O)C1)NCc1ccccc1F (configuration not stated) ?
Avidin bead fluor: 12; RGS4-Gao reg: 97; RGS7-Gao reg: 95; RGS8-Gao reg: 100; RGS16-Gao HTS: 101; GSH fluor: 13

Results for CCCC(=O)Nc1ccc(C(=O)NCc2ccccc2Cl)cc1 ?
Avidin bead fluor: 4; RGS4-Gao reg: 99; RGS7-Gao reg: 95; RGS8-Gao reg: 100; RGS16-Gao HTS: 87; GSH fluor: 137*

What do the screens show for `Cc1ccc(C(=O)Nc2ccc(S(=O)(=O)N3CCc4ccccc4C3)cc2)o1`?
Avidin bead fluor: 50*; RGS4-Gao reg: 103; RGS7-Gao reg: 100; RGS8-Gao reg: 100; RGS16-Gao HTS: 101; GSH fluor: 19

What do the screens show for `Cc1cc(C)n(C(=O)c2c([N+](=O)[O-])c(C)nn2C)n1`?
Avidin bead fluor: 6; RGS4-Gao reg: 93; RGS7-Gao reg: 96; RGS8-Gao reg: 99; RGS16-Gao HTS: 98; GSH fluor: 150*

Results for CC1N(O)C(C)(C)C(c2ccccc2)=[N+]1[O-] (configuration not stated) ?
Avidin bead fluor: 3; RGS4-Gao reg: 82; RGS7-Gao reg: 84; RGS8-Gao reg: 81; RGS16-Gao HTS: 77; GSH fluor: 103*

How did Cc1cccc(OCc2nnc(SCC(=O)c3ccccc3)o2)c1 do in these assays?
Avidin bead fluor: 64*; RGS4-Gao reg: 105; RGS7-Gao reg: 130; RGS8-Gao reg: 98; RGS16-Gao HTS: 104; GSH fluor: 14

What do the screens show for `Cc1ccc(C(O)P(=O)(OC2CCCCC2)OC2CCCCC2)cc1` (configuration not stated)?
Avidin bead fluor: 56*; RGS4-Gao reg: 94; RGS7-Gao reg: 108; RGS8-Gao reg: 104; RGS16-Gao HTS: 129; GSH fluor: 38

How did COCCN1C(=O)c2ccccc2C(C(=O)NCc2ccco2)C1c1c[nH]c2ccccc12 (configuration not stated) do in these assays?
Avidin bead fluor: 47*; RGS4-Gao reg: 99; RGS7-Gao reg: 101; RGS8-Gao reg: 97; RGS16-Gao HTS: 99; GSH fluor: 24

How did CN(C)S(=O)(=O)c1cccc(NC(=O)COC(=O)CCOc2ccccc2)c1 do in these assays?
Avidin bead fluor: 88*; RGS4-Gao reg: 120; RGS7-Gao reg: inconclusive; RGS8-Gao reg: 97; RGS16-Gao HTS: 101; GSH fluor: 13

How did CCOC(=O)CCC(=O)Nc1cccc([N+](=O)[O-])c1 do in these assays?
Avidin bead fluor: 1; RGS4-Gao reg: 101; RGS7-Gao reg: 103; RGS8-Gao reg: 106; RGS16-Gao HTS: 115; GSH fluor: 7

What do the screens show for `COC(=O)c1sccc1NC(=O)c1c(C)noc1C`?
Avidin bead fluor: 33; RGS4-Gao reg: 97; RGS7-Gao reg: 97; RGS8-Gao reg: 96; RGS16-Gao HTS: 92; GSH fluor: 10

What do the screens show for `O=c1/c(=C\c2cccc(O)c2)sc2nc(-c3ccccc3)c(-c3ccccc3)n12`?
Avidin bead fluor: 7; RGS4-Gao reg: 102; RGS7-Gao reg: inconclusive; RGS8-Gao reg: 103; RGS16-Gao HTS: 102

What do the screens show for `Cc1sc2nc(CN(C(=O)NC3CCCCC3)C3CCCC3)[nH]c(=O)c2c1C`?
Avidin bead fluor: 56*; RGS4-Gao reg: 129; RGS7-Gao reg: 136; RGS8-Gao reg: 98; RGS16-Gao HTS: 147; GSH fluor: 16

How did COc1cccc(/C=N/n2c(-c3n[nH]c4c3CCC4)n[nH]c2=S)c1OC do in these assays?
Avidin bead fluor: 8; RGS4-Gao reg: 98; RGS7-Gao reg: inconclusive; RGS8-Gao reg: 99; RGS16-Gao HTS: 95

Results for OC1CCCN(Cc2ccc3ccc4cccc5ccc2c3c45)C1 (configuration not stated) ?
Avidin bead fluor: 142*; RGS4-Gao reg: 111; RGS7-Gao reg: 135; RGS8-Gao reg: 100; RGS16-Gao HTS: 104; GSH fluor: 24

What do the screens show for `Cc1ccc(C(=O)N2CCC3(CC2)Oc2ccc(F)cc2C(=O)C32CC(c3ccccc3)=NO2)s1` (configuration not stated)?
Avidin bead fluor: 8; RGS4-Gao reg: 98; RGS7-Gao reg: inconclusive; RGS8-Gao reg: 97; RGS16-Gao HTS: 99

Assay outcomes deposited in PubChem BioAssay by NMMLSC.
